Among the data in PubChem BioAssay AID1209 (Sanford-Burnham Center for Chemical Genomics, 2008) are inhibition values, retold here.

Hit rate of the full screen: of about 190,000 compounds, about 810 (0.43%) were called active. No stated cut-off is given here; in the data, active means inhibition above about 50%; inactive means the rest. Only a selection was taken, and actives are over-represented in it overall.

The target in this test is Mannose-6-phosphate isomerase (Homo sapiens) (UniProt P34949). As to the kind of experiment: MPI enzyme activity inhibition – biochemical, fluorescence intensity, coupled assay, primary screen (AID 1209).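 Further: plate controls were DMSO vehicle for no effect and wells lacking substrate for full effect.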 As to conditions: purified PMI enzyme, at 20 µM, stronger effect = higher value.
Chain of Mannose-6-phosphate isomerase (Homo sapiens) (P34949 whole entry, looked up): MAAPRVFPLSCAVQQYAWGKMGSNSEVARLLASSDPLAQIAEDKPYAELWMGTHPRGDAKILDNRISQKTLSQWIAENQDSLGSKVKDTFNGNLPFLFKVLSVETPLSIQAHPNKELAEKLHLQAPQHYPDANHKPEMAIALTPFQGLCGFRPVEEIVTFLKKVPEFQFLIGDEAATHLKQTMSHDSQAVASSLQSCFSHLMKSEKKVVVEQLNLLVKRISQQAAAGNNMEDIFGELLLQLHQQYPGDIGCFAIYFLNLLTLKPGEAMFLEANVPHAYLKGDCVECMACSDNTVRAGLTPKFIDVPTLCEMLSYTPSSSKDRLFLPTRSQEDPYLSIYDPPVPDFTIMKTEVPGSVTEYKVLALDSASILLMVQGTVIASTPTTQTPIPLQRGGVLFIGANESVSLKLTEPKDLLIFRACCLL
Regarding `COc1ccc2c(c1)CCc1sc(NC(=O)c3ccco3)nc1-2`, the inhibition is 31.4% (inactive).
The result for `S=c1[nH]nc(C2COc3ccccc3O2)o1` (stereo not drawn) reads -16.3% (inactive).
Consider `O=c1c2sc(-c3ccccc3)cc2nc2n1CCC2`, for which the inhibition is -4.9% (inactive).
`CC1CCc2c(sc(NC(=O)CCCn3cnc([N+](=O)[O-])n3)c2C(N)=O)C1` (stereo not drawn): the inhibition is 1.2% (inactive).
The result for `NS(=O)(=O)c1ccc(NC(=S)NCc2ccco2)cc1` reads 55.4% (active).
As for `Nc1cnc(Br)cc1Br`, the figure is -8.6% (inactive).
The result for `CC1CCC/C(=C\Nc2ccc3c(c2)OCO3)C1=O` (stereo not drawn) reads 8.9% (inactive); that for `Cc1cc(N2CCOCC2)ccc1/C=C1/SC(=O)NC1=O`, -13.8% (inactive).
Turning to `O=C(/C=C/c1ccc(S(=O)(=O)NCc2ccco2)cc1)NCc1cccc(Cl)c1`, the inhibition was 0.4% (inactive).
As for `Cc1cccc2sc(N(CCCN(C)C)C(=O)c3cc4ccccc4oc3=O)nc12`, the figure is 11.8% (inactive); as for `COc1cc(NC(c2ccccc2)c2ccccc2)cc(OC)c1OC`, 62.4% (active); as for `Cc1cccc(-n2c(=S)[nH]c3c(oc4ccccc43)c2=O)c1`, -1.9% (inactive).
The result for `CCn1c(SCC(=O)N2CCCc3ccccc32)nnc1-c1ccoc1C` reads -2.9% (inactive); that for `COc1ccc(C(=O)COC(=O)c2cccnc2Cl)c(OC)c1`, 0.1% (inactive).
Regarding `CCn1nnnc1SCC(=O)Nc1cc(OC)cc(OC)c1`, the inhibition is 2.1% (inactive).
The result for `S=C(NCC1CCCO1)Nc1cccc(Cl)c1` (stereo not drawn) reads -4.4% (inactive).
Regarding `O=C(CSc1ccc2ccccc2c1)NCCc1ccc(O)c(O)c1`, the inhibition was 52.6% (active).
The result for `COc1cccc(Nc2nc(CC(C)=O)ns2)c1` reads -2% (inactive).
With `CCOc1cccc(CNc2ccc(O)cc2)c1OCc1ccc(Cl)cc1`, the inhibition is 53.9% (active).
As for `Cc1sc(NC(=O)C2CCCCC2C(=O)O)c(C(N)=O)c1C` (stereo not drawn), the figure is -5.3% (inactive); as for `COc1ccc(/C=N/NC(=O)CCN2CCN(c3ccccc3)CC2)c(OC)c1OC`, -3.2% (inactive); as for `COC(=O)c1ccc(NC(=S)NCCCN2CCCC2=O)cc1`, -0.7% (inactive).
The result for `CCCC(=O)Nc1ccc(C(=O)Nc2ccc([N+](=O)[O-])cc2OC)cc1` reads -20.7% (inactive).
As to `CC(C)(Cl)C1Cc2cc3ccc(=O)oc3cc2O1` (stereo not drawn), the inhibition is 6.2% (inactive).
The result for `Oc1ccc(/C=N/NC(=S)Nc2cccnc2)cc1O` reads 43.5% (inactive); that for `COc1cc(/C=N/NC(=O)c2cc3ccccc3cc2O)ccc1OCCN1CCCCC1`, 73.9% (active).
As for `Cc1ccc(S(=O)(=O)ON=C2CCN(S(=O)(=O)c3ccccc3)CC2)cc1`, the figure is 8% (inactive).
As for `CCOc1cccc(CNc2ccc(O)cc2)c1OCc1ccccc1Cl`, the figure is 28.5% (inactive); as for `CC(C)(C)C1=CC(=O)C(=O)C(C(C)(C)C)=C1`, 61.2% (active); as for `COc1ccc(OCc2nnc(SCC(=O)O)n2N)cc1`, 4.6% (inactive).
Turning to `CCOC(=O)Cc1csc(NC(=O)c2cc(=O)c3ccccc3o2)n1`, the inhibition was -7.8% (inactive).
As for `Cc1cc(C)c(O)c(N)c1`, the inhibition is 33.4% (inactive).
As for `CCOC(=O)C1C(c2ccc(O)c(O)c2)NC(=S)NC1(O)C(F)(F)F` (stereo not drawn), the figure is 61.7% (active); as for `Oc1cccc(NC(=S)Nc2ccc(SC(F)F)cc2)c1`, 18.1% (inactive); as for `COc1ccc(S(=O)(=O)NCC(=O)N(CC(=O)NC(C)(C)C)Cc2cccs2)cc1`, 110% (active).
As for `CC[C@H](C)[C@@H](NC(=O)O[C@@H]1C(=O)c2cc(OC)ccc2O[C@H]1c1ccc(OC)c(Br)c1)C(=O)OC`, the figure is 11% (inactive); as for `Cc1ccc(SCc2cn3cccnc3n2)cc1`, 12.5% (inactive).
As for `Cc1cc(-c2ccco2)n(CC(=O)NCc2ccco2)n1`, the figure is -9.3% (inactive).
For the compound `COc1cc(N=C(N)N=C(N)N)cc(OC)c1`, the inhibition was -0.7% (inactive).
As for `CCCN1CCCc2cc(CN)ccc21`, the figure is 50.7% (active).
The result for `O=C(Nc1cc(S(=O)(=O)N2CCOCC2)ccc1O)c1ccc2c(c1)S(=O)(=O)c1ccccc1C2=O` reads 46.3% (inactive).
Regarding `CC1(C)Oc2cc(N)c([N+](=O)[O-])cc2O1`, the inhibition was 17.5% (inactive).
Regarding `O=C(CCNc1ccc(Br)cc1)c1cccc([N+](=O)[O-])c1`, the inhibition was 36% (inactive).
The result for `Cc1cc2c(C)cc(=O)oc2c2c1NCCC2` reads 25.3% (inactive); that for `CCc1onc(C)c1C(=O)O`, -13.1% (inactive); that for `O=C(Oc1ccc(C(=S)N2CCOCC2)cc1)c1ccccc1`, 3.3% (inactive).
As for `Cn1c(=O)n(Cc2ccc(F)cc2)c(=O)c2c1nc1n2CCCN1C1CCCCC1`, the figure is 6% (inactive).
As for `COc1ccc(C(=O)C2CCCN(C(=O)c3cccs3)C2)cc1F` (stereo not drawn), the inhibition is -2.9% (inactive).
The result for `CN(C)/C=N/c1ncc(C(=O)c2ccc(Cl)cc2)s1` reads 0.8% (inactive).
Consider `CN(C)CCC(=O)c1cccc(Br)c1`, for which the inhibition is 24% (inactive).
Take `O=C(Nc1ncc(Cl)cc1Cl)c1c(F)cccc1Cl`: the inhibition was -15.8% (inactive).
The result for `CCCCN=C1C([N+](=O)[O-])=CC=C2C1=NC1(CCCCC1)N2O` reads 31.3% (inactive); that for `CCOC(=O)c1sc(NC(=O)CSc2n[nH]c(-c3ccccc3)n2)c(C#N)c1C`, 51.7% (active); that for `CCCCNC(=O)CSc1nc2ccccc2n1S(=O)(=O)c1ccc(Cl)cc1`, -2.1% (inactive).
Take `OCCC1CN(Cc2cnc(-c3cccc4ccccc34)nc2)CCN1C1CCCCC1` (stereo not drawn): the inhibition is 13.3% (inactive).
The result for `CCc1ccccc1N(C(=O)Cn1nnc2ccccc21)C(C(=O)NCCOC)c1ccco1` (stereo not drawn) reads 3.9% (inactive).
As for `CCc1ccc(/C=C/c2c[nH]c3ccccc23)[n+](CC)c1`, the figure is 51.8% (active); as for `CN1Cc2sc(N)c(C#N)c2CC1(C)C`, -8.4% (inactive); as for `CC12CCC3(CO)COC(c4ccccc4O1)C2C3` (stereo not drawn), 3.4% (inactive).
As for `O=C(NCCc1ccccc1)C1CCN(S(=O)(=O)N2CCC3(CC2)OCCO3)CC1`, the figure is 17.1% (inactive); as for `COc1ccc(-c2oc(NC(=O)CSc3nncn3C)c(C#N)c2-c2ccc(OC)cc2)cc1`, 7.6% (inactive).
As to `CCOCCCNC(=O)c1ccc(N2CCOCC2)c(NS(=O)(=O)c2ccc(OC)cc2)c1`, the inhibition is -1.6% (inactive).
The result for `COC(=O)[C@@H](N)Cc1ccc(O)cc1` reads 2.6% (inactive).
The result for `CCOC(=O)C1C(=O)NC(SCC(=O)Nc2nccs2)=C(C#N)C1c1ccccc1OCC` (stereo not drawn) reads 54.2% (active).
`CCOC(=O)c1c(C2COc3ccccc3O2)csc1N` (stereo not drawn): the inhibition is 19.8% (inactive).
`CC(C)c1ccc(O)c(NC(=S)NC(=O)CCc2ccccc2)c1`: the inhibition is 12.8% (inactive).
The result for `Cc1cc2nn(-c3cccc4ccccc34)nc2cc1N` reads 77.5% (active).
As for `NC(=S)N/N=C/c1cc([N+](=O)[O-])ccc1Cl`, the figure is -2.2% (inactive).
Consider `COc1ccc(OC)c(Nc2nc(=O)c3cccnc3s2)c1`, for which the inhibition was 68.3% (active).
As for `CCCN(CC1CC1)c1nc(N)c2c(N)nc(OC)cc2c1C#N`, the figure is 47.8% (inactive).
As for `COc1ccccc1C(=O)Nc1ccc(N2CCCCC2)cc1`, the figure is -4.3% (inactive); as for `Cc1ccc(Cn2c(C(=O)O)cc3sccc32)cc1`, -7.2% (inactive); as for `O=c1[nH]c2ccccc2n2c(-c3ccccc3)nnc12`, 84.7% (active).
As for `Cc1cc(C)n(-c2ccc([N+](=O)[O-])cc2)n1`, the figure is 7% (inactive); as for `O=C(Cc1coc(-c2ccc(F)cc2)n1)N1CCOCC1`, 1% (inactive); as for `O=C(CCN1CCCCCC1)Nc1ccc(F)c(F)c1`, -7.5% (inactive).
Turning to `N#CC1=C2SCN(Cc3ccccc3)CN2C(=O)CC1c1cccs1` (stereo not drawn), the inhibition is 40.2% (inactive).
Regarding `CCOC(=O)c1sc(NC(=O)c2ccc(Br)o2)cc1C`, the inhibition was 11.7% (inactive).
Turning to `CCOC(=O)N1CCN(CC(=O)Nc2cc(OCC)ccc2OCC)CC1`, the inhibition was 7% (inactive).
The result for `CNC(=S)Nc1ccc2nc(C)c(C)nc2c1` reads 2.5% (inactive); that for `c1ccc2[nH]c(SCCN3CCOCC3)nc2c1`, -3.1% (inactive).
`CC(=O)n1cc(Nc2ccc([N+](=O)[O-])cc2)c2ccccc21`: the inhibition is -30.8% (inactive).
Consider `CCOC(=O)c1cnc2c(ccc3ccccc32)c1NCCO`, for which the inhibition is 103% (active).
With `Cc1nnc(N/N=C/c2ccc(-c3ccccc3F)o2)n1N`, the inhibition is -38.4% (inactive).
The result for `CCO/C=N/c1c(C#N)c2c(c(=S)n1C)COC(C)(C)C2` reads 5.8% (inactive); that for `CCOc1cc2c(C#N)c(N3CCNCC3)nc(N)c2c(N)n1`, 65.4% (active); that for `CCCC(=O)Nc1cc(OC)c(OC)cc1C(=O)O`, 6.8% (inactive).
With `COc1ccc(/C=C2\CC/C(=C\c3ccc(OC)c(OC)c3)C2=O)cc1OC`, the inhibition was 25.9% (inactive).
As for `CCn1c(SCc2nc3ccccc3[nH]2)nnc1-c1ccc(OC)cc1`, the figure is 6.6% (inactive); as for `O=C1CCC([N+](=O)[O-])C(c2cccc(Cl)c2Cl)N1` (stereo not drawn), -4.8% (inactive).
The result for `COC(=O)C1=C(C)NC(C)=C([N+](=O)[O-])C1c1ccccc1C(F)(F)F` (stereo not drawn) reads -1.2% (inactive).
On to `C[C@](N)(Cc1ccc(O)c(O)c1)C(=O)O`, for which the inhibition is 57.7% (active).
Take `CCOC(=O)N1CCC(N2Cc3cccc(C(=O)Nc4cccc(F)c4)c3C2=O)CC1`: the inhibition is -24.4% (inactive).
As for `CCOC(=O)N1CCN(Cc2ccc(O)c3ncccc23)CC1`, the figure is 59.9% (active).
With `Cc1ccc(S(=O)(=O)NCC(=O)N(c2ccccc2)C(C(=O)NCc2ccccc2)c2ccco2)cc1` (stereo not drawn), the inhibition was 57.1% (active).
As for `CN(c1ccccc1)S(=O)(=O)c1cccc(C(=O)NNC(=O)c2ccccc2)c1`, the figure is 7.8% (inactive); as for `S=c1nc(-c2ccccc2)n(CCCn2ccnc2)c2c1CCCC2`, 1.7% (inactive); as for `CCCOC(=O)c1c(N)sc(C(=O)OCC)c1C`, 2.1% (inactive).
In the case of `Cc1snc(SCC(=O)c2ccc(Cl)cc2)c1C#N`, the inhibition was 56.7% (active).
The result for `COc1cc2nc(CN(C)Cc3ccc(Cl)cc3)[nH]c(=O)c2cc1OC` reads 5.6% (inactive).
The result for `Cc1cc(SCC(=O)N/N=C/c2ccc(O)cc2O)c(C)cc1Br` reads -12.7% (inactive); that for `O=C(c1cc2nc(-c3ccco3)cc(C(F)(F)F)n2n1)N1CCCCCC1`, -12.3% (inactive); that for `O=C(CN1CCCC1)Nc1cc(F)ccc1F`, -1.6% (inactive).

Broadly, the inhibition is the change of the read-out against control, counted positive when it falls.
